Screening results as filed in PubChem BioAssay.
Pf Dd2 inh: P. falciparum Dd2 growth inhibitors, primary screen, SYBR Green fluorescence, single dose replicates | 2.3% of 94,000 active | 72 h; active compounds read low | activity change, % at 10 µM; in the data active = activity change below about -80%; inconclusive = no clear call, values can overlap the other calls
C diff HTS: C. difficile growth inhibitors, primary screen, HTS; Clostridium difficile clinical isolate growth, OD600, 24 h; active compounds read low; growth activity, negative = inhibition, % at 16 µg/mL (by protocol); 0.25% of 86,000 active; AID 1259249, 2017;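 active = mean growth activity at or below -80% and every replicate also at or below -80%; inconclusive = mean at or below -80% but some replicate above -80%; inactive = mean growth activity above -80%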;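 also: 0% = DMSO wells and -100% = levofloxacin 16 µg/mL wells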
An asterisk follows results filed as active; ? = inconclusive; nt = not tested or not shown; ! = not active in a repeat. Shown are actives, neighbours in structure and some others; about 2.3% of the full set was active somewhere.

SMILES | Pf Dd2 inh | C diff HTS
N#C[C@H]1[C@H](c2ccc(C#Cc3ccccc3F)cc2)[C@@H](CO)N1C(=O)C1CCCC1 | -86.9* | 23.4
C[C@@H]1CCCCO[C@@H](CN(C)Cc2ccc(Cl)c(Cl)c2)[C@@H](C)CN([C@H](C)CO)C(=O)c2cc(NC(=O)c3ccccc3)ccc2O1 | -14.2 | 5.2
Cc1noc(C)c1S(=O)(=O)N(C)C[C@H]1OCc2ccccc2-c2c(n(C)c3ccccc23)C(=O)N([C@H](C)CO)C[C@@H]1C | -35.3 | 2.6
C[C@@H]1CN([C@@H](C)CO)C(=O)c2cccc(NC(=O)C3CCCCC3)c2O[C@H]1CN(C)Cc1ccc(C(=O)Nc2ccccc2N)cc1 | -87.0* | 1.1
C[C@H]1CN([C@@H](C)CO)C(=O)c2cccc(NS(=O)(=O)c3ccc(Cl)cc3)c2O[C@H]1CN(C)C(=O)Nc1ccc(C(F)(F)F)cc1 | -30.6 | 41.7
CO[C@@H]1CN(C)C(=O)c2cc(NC(=O)CC(F)(F)F)ccc2OC[C@H](C)N(C(=O)c2ccccc2F)C[C@H]1C | 41.4 | -6.5
COc1ccc(S(=O)(=O)Nc2ccc3c(c2)C(=O)N([C@@H](C)CO)C[C@@H](C)[C@@H](CN(C)S(=O)(=O)c2ccc(C)cc2)OCCCC[C@@H](C)O3)cc1 | -53.1 | nt
COc1ccc(S(=O)(=O)N(C)C[C@@H]2OCCCC[C@H](C)Oc3ccc(NC(=O)Nc4ccc(C(F)(F)F)cc4)cc3C(=O)N([C@@H](C)CO)C[C@@H]2C)cc1 | -79.1 | 1.4
COc1ccccc1S(=O)(=O)N(C)C[C@H]1OCc2ccccc2-c2c(n(C)c3ccccc23)C(=O)N([C@@H](C)CO)C[C@H]1C | -67.6 | 1.7
O=C(c1ccccc1F)N1CC2(C1)[C@H](c1ccccc1)[C@H](CO)N2CC1CC1 | -3.1 | 13.2
C[C@H](CO)N1C[C@H](C)[C@H](CN(C)Cc2ccc3c(c2)OCO3)OCCCC[C@H](C)Oc2ccc(NC(=O)Nc3cccc4ccccc34)cc2C1=O | 1.9 | nt
O=C(C[C@@H]1CC[C@H](NS(=O)(=O)c2ccc(F)cc2)[C@H](CO)O1)NCc1ccncn1 | 31.0 | 1.9
CCCNC(=O)N1[C@H](C#N)[C@H](c2ccccc2)[C@H]1CO | -39.2 | -9.9
COc1ccc(CN(C)C[C@H]2OCCCC[C@@H](C)Oc3ccc(NS(=O)(=O)c4ccc(OC)cc4)cc3C(=O)N([C@@H](C)CO)C[C@H]2C)cc1 | -42.4 | -5.7
Cc1noc(C)c1S(=O)(=O)Nc1ccc2c(c1)C(=O)N([C@@H](C)CO)C[C@H](C)[C@@H](CN(C)C(=O)Nc1ccccc1)OCCCC[C@H](C)O2 | -12.5 | -1.2
COc1ccc(-c2ccccc2[C@H]2[C@@H](C#N)N(C(=O)C3CCC3)[C@H]2CO)cc1 | -2.6 | -2.9
COc1ccc2c3c(n(C)c2c1)[C@@H](CO)N(Cc1cccnc1)CC31CCN(C(=O)NC(C)C)CC1 | -72.9 | 8.0
C[C@@H]1CN([C@H](C)CO)C(=O)Cc2cc(NC(=O)CCCCCC(=O)Nc3ccccc3N)ccc2O[C@H]1CN(C)Cc1ccc2c(c1)OCO2 | -40.0 | -4.5
C[C@@H]1CN([C@@H](C)CO)C(=O)c2cccc(NC(=O)CCCCCC(=O)Nc3ccccc3N)c2O[C@@H]1CN(C)S(=O)(=O)c1ccc(F)cc1 | -92.3* | -4.7
COc1ccc2c3c(n(C)c2c1)[C@@H](CO)N(CC1CCCCC1)CC31CCN(Cc2nccs2)CC1 | -90.0* | 6.1
COc1ccc(S(=O)(=O)N(C)C[C@H]2OCCCC[C@H](C)Oc3ccc(NC(=O)Nc4cccc5ccccc45)cc3C(=O)N([C@@H](C)CO)C[C@H]2C)cc1 | -83.5* | -9.6
COc1cccc(S(=O)(=O)N2C[C@@H]3N[C@H](C2)C3c2ccc(-c3cccc(C)c3)cc2)c1 (stereo not given in full) | 10.9 | -94.3*!
COCC(=O)N1C[C@H](C)[C@@H](OC)CN(C)C(=O)c2cc(NC(=O)c3ccc(F)cc3)ccc2OC[C@@H]1C | 16.6 | 0.0
Cc1ccccc1S(=O)(=O)NCC[C@@H]1CC[C@@H](NC(=O)Nc2cccc(Cl)c2)[C@H](CO)O1 | -32.6 | nt
CC(C)NC(=O)Nc1ccc2c(c1)C(=O)N([C@H](C)CO)C[C@H](C)[C@H](CN(C)C(=O)c1ccccc1)OCCCC[C@@H](C)O2 | -5.3 | -0.9
SMILES | Pf Dd2 inh | C diff HTS
COc1ccccc1C#Cc1ccc([C@H]2[C@@H](C#N)N(C(=O)C3CC3)[C@H]2CO)cc1 | -85.2* | 4.7
COc1ccc(CN2C[C@@H](C)[C@H](OC)CN(C)C(=O)c3ccc(NC(=O)c4nc5ccccc5s4)cc3OC[C@@H]2C)cc1 | -69.8 | 4.8
C[C@H](CO)N1C[C@H](C)[C@@H](CN(C)C(=O)Nc2cccc3ccccc23)OCCCC[C@H](C)Oc2ccc(NC(=O)Cc3ccccc3)cc2C1=O | ? | -14.6
CNC[C@@H]1Oc2c(NS(=O)(=O)c3ccc(F)cc3)cccc2C(=O)N([C@@H](C)CO)C[C@H]1C | 33.5 | -0.8
Cc1ccc(-c2ccc3c(c2)O[C@H](CN(C)Cc2cccnc2)[C@@H](C)CN([C@H](C)CO)S3(=O)=O)cc1 | ? | 2.9
COc1cccc(C#Cc2ccc([C@@H]3[C@H](C#N)N(C(=O)C4CCCC4)[C@H]3CO)cc2)c1 | -60.2 | 45.9
COc1cccc(S(=O)(=O)N2CC[C@H]3[C@@H](CO)N(C)c4ccc(C#Cc5ccc(F)cc5)cc4[C@H]32)c1 | -34.0 | -99.3*
C/C=C/c1ccc2c(c1)[C@H]1[C@H](CCN1C(=O)c1ccc(F)cc1)[C@H](CO)N2 | -89.1* | 6.5
C[C@H]1CCCCO[C@@H](CN(C)Cc2ccc3c(c2)OCO3)[C@@H](C)CN([C@@H](C)CO)C(=O)c2cc(NS(=O)(=O)c3ccc(Cl)cc3)ccc2O1 | -61.1 | nt
C[C@H](CO)N1C[C@H](C)[C@H](CN(C)CC2CC2)Oc2c(NC(=O)CCCCCC(=O)Nc3ccccc3N)cccc2C1=O | -43.6 | 4.5
CCCNC(=O)N1CCC2(CC1)CN(C(=O)CC)[C@H](CO)c1c2c2ccc(OC)cc2n1C | -68.2 | 0.9
COc1cccc(C#Cc2ccc([C@@H]3[C@H](C#N)N(C(=O)C4CCC4)[C@H]3CO)cc2)c1 | -49.7 | -7.9
CCCC(=O)N1CC2(CN(C(=O)Nc3cccc(F)c3)C2)c2c(n(C)c3cc(OC)ccc23)[C@@H]1CO | -22.7 | 16.9
CCCC#Cc1ccc([C@H]2[C@H]3CN(S(=O)(=O)c4ccccc4C)CCCCN3[C@H]2CO)cc1 | -8.4 | 18.3
CCNC(=O)C[C@H]1CC[C@@H]2[C@@H](COc3ccc(NC(=O)Cc4cccs4)cc3C(=O)N2C)O1 | -1.7 | 1.9
Cc1ccc(S(=O)(=O)N(C)C[C@@H]2OCCCC[C@H](C)Oc3ccc(NS(=O)(=O)c4ccc(F)cc4)cc3C(=O)N([C@@H](C)CO)C[C@@H]2C)cc1 | -46.6 | 3.1
COc1ccc(C#Cc2ccc([C@H]3[C@H](CO)N4CCCCN(Cc5ccccc5F)C[C@@H]34)cc2)cc1 | -79.6 | -97.1*
COc1cccc(NC(=O)N2CC3(C2)[C@@H](c2ccccc2)[C@@H](CO)N3C(=O)C2CCCC2)c1 | 5.3 | 4.4
COc1ccc2c3c(n(C)c2c1)[C@H](CO)N(Cc1cccnc1)CC31CN(C(=O)NC(C)C)C1 | -87.7* | -4.0
